# AMA1 RON2 block = qHTS for Inhibitors of AMA1-RON; Towards Development of Antimalarial Drug Lead: Primary Screen; AID 720542, 2013; Plasmodium falciparum AMA1 (3D7) - RON2 peptide interaction; Potency, µM (top dose mostly 58.2 µM), actives largely listed as inhibitors; AlphaScreen AMA1-biotinylated RON2 peptide binding; 360,000 tested, 0.2% active; further: nearly all actives have a fitted effect of over 45% in size
#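 AMA1 (3D7) with his tag at 25 nM final met compounds first, then biotinylated RON2 peptide at 25 nM; detection used donor plus acceptor beads, 10 µg/mL apiece, read by AlphaScreen after 30 min at room temperature.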
# RE007 growth inh = qHTS Assay for Inhibitors of the HIV-1 protein Vpr; Potency, µM (top dose mostly 92.2 µM), most hits filed as inhibitors; 360,000 tested, 0.21% active; AID 651644, 2012; S. pombe RE007 Vpr strain, BacTiter-Glo ATP luminescence, 24 h; active means well fitted falling curve with a large enough effect; inconclusive means small, poorly fitted or top-dose-only effect; inactive means no such curve, though single readings can be large or run the other way; further: nearly all actives have a fitted effect of over 50% in size
#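 Fission yeast RE007 carrying one integrated HIV-1 vpr copy, seeded at OD 0.01 in PMG+AL medium with 23 nL pinned compound. Grown 24 h at 30 degrees; viability read by BacTiter-Glo luminescence after 5 min.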
# AmpC inh detg = qHTS Inhibitors of AmpC Beta-Lactamase (assay with detergent) | AmpC hydrolysis of nitrocefin, absorbance 480 nm, 0.01% Triton | Potency, µM (series often up to 114 µM), hits mostly inhibitors | 370,000 tested, 0.041% active | AID 485294, 2010; further: nearly all actives have a fitted effect of over 25% in size
# Target sequence (P00811 whole entry, looked up): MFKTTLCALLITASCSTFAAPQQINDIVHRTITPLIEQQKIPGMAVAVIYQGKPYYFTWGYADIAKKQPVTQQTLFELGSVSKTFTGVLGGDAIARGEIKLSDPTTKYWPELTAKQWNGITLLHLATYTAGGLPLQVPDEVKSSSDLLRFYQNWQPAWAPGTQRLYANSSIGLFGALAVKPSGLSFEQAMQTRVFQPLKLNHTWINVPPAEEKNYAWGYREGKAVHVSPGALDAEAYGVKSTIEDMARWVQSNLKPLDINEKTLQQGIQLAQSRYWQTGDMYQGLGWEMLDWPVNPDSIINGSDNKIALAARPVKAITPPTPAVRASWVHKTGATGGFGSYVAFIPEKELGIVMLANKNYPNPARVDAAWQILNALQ
#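 20 mM phosphate pH 7.0 + 0.01% (detergent screen) or 0.0001% Triton X-100; 5.3 nM AmpC reagent; cpd preinc 15 min RT; nitrocefin (800 uM stock) to start; A480 q20 s × 4 min; Activity was normalised to no-enzyme and no-compound control wells.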
# Sm TGR inh = qHTS Assay for the Inhibitors of Schistosoma Mansoni Peroxiredoxins. purified TGR, DTNB reduction, TNB absorbance 405 nm. Schistosoma mansoni thioredoxin glutathione reductase (TGR), Q962Y6. AID 485364, 2010. Potency, µM (top dose mostly 114 µM), actives largely listed as inhibitors. 360,000 tested, 3% active; further: nearly all actives have a fitted effect of over 60% in size
#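 First, TGR (20 nM dispensed) and NADPH were mixed with compound. Second, a 15 min room-temperature incubation followed. Third, further NADPH and then DTNB were added to start the reaction. Finally, TNB absorbance was monitored kinetically.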
# AmpC inh no detg = qHTS Inhibitors of AmpC Beta-Lactamase (assay without detergent). P00811. AmpC nitrocefin hydrolysis, absorbance 480 nm, 0.0001% Triton. Potency, µM (highest dose often 57.1 µM), actives largely listed as inhibitors. 330,000 tested, 0.52% active. AID 485341, 2010; further: nearly all actives have a fitted effect of over 20% in size
#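 20 mM phosphate pH 7.0 + 0.01% (detergent screen) or 0.0001% Triton X-100; 5.3 nM AmpC reagent; cpd preinc 15 min RT; nitrocefin (800 uM stock) to start; A480 q20 s × 4 min; Activity was normalised to no-enzyme and no-compound control wells.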
# A number is an active result; - = inactive; ? = inconclusive; . = no result shown; [ ] = dose if it differs, or a comment. Only some compounds are listed: those with a hit (about 3.2% of all), similar ones and a draw of the others. Unless noted, the call rests on the fitted dose curve; in most records, active means well fitted curve in the direction sought with a large enough effect; inconclusive means small, poorly fitted or top-dose-only effect, or another doubt; inactive means no such curve, though single readings can be large; an effect the other way counts as inactive or inconclusive.
SMILES,AMA1 RON2 block,RE007 growth inh,AmpC inh detg,Sm TGR inh,AmpC inh no detg
COc1ccc(CCNC(=O)Cn2c(=O)c3cccn3c3ccc(F)cc32)c(OC)c1,.,.,-,-,.
CC(=O)N(C)c1ccc(NC(=S)NC(=O)/C=C/c2ccco2)cc1,-,-,-,28µM,-
O=C(O)c1ccc(S(=O)(=O)N[C@@H](Cc2ccc(O)cc2)C(=O)O)cc1,.,.,?,44.7µM,-
O=C(CN1CCCCC1)c1ccccc1Cl,-,-,-,-,-
C=CCOC(=O)C1=C(C)NC(SCC(=O)Nc2ccc(C)c(Cl)c2)=C(C#N)C1c1ccco1 (stereo not given),-,-,?,-,7.9µM
O=C(CCCCCn1c(SCc2ccncc2)nc2ccccc2c1=O)NCc1ccco1,-,-,?,45µM,-
COc1ccc(/C=C(\C#N)C(=O)Nc2cc(S(=O)(=O)N3CCOCC3)ccc2N2CCCC2)cc1,-,-,-,-,-
CCOc1ccc(NC(=O)CC2C(=O)N(c3ccccc3)C(=O)N2Cc2cccc(OC)c2)cc1 (stereo not given),.,.,-,-,.
CCOC(=O)c1sc(N/N=C/c2ccccc2)nc1C,-,-,-,-,-
C#CCNC(=O)C1=C[C@@H](c2ccc(C(F)(F)F)cc2)C[C@@H](OCc2ccc(CO)cc2)O1,-,-,.,.,.
CCOC(=O)c1cccc(NC(=O)CCS(=O)(=O)c2ccc3c(c2)CCN3C(=O)CC)c1,.,.,-,-,.
CC(=O)c1ccc(NS(=O)(=O)c2ccc(-n3cccn3)cc2)cc1,.,.,-,-,.
CC(CNc1ccccc1O)C(=O)O (stereo not given),-,-,-,50.1µM,-
Cc1cc(NS(=O)(=O)c2ccc(NC(=O)COc3c(C)ccc(C)c3C)cc2)nc(C)n1,.,.,-,-,.
COCc1[nH]c(=S)c(C#N)cc1C(=O)OC,-,-,-,20µM,-
COc1ccc(C2Nc3ccccc3C(=O)N2Cc2ccccc2)cc1COc1ccc(Cl)cc1Cl (stereo not given),.,.,-,-,-
CCCCOc1cccc(C(=O)Nc2ccc3oc(-c4cccnc4)nc3c2)c1,.,.,-,-,.
O=C(Nc1ccc2oc(-c3cccnc3)nc2c1)c1ccco1,-,-,-,50µM,-
Cc1cc(C)c(S(=O)(=O)N/N=C/c2ccc([N+](=O)[O-])o2)c(C)c1,-,-,?,7.1µM,-
Cc1ccc(C2CC(c3cccs3)=NN2C(=O)CCl)cc1 (stereo not given),-,-,-,2.5µM,?
COc1cccc(CNC(=O)c2nnn(CC(=O)Nc3ccc4c(c3)OCO4)c2N)c1,-,-,-,-,-
CN(C)Cc1c(O)ccc2ccccc12,-,-,-,1.1µM,-
Clc1cccc(N2CCN(Cc3nc(-c4ccccc4)no3)CC2)c1,-,-,?,-,10µM
COc1ccc(C2NC(=O)N(C)C3=C2C(=O)N(c2ccccc2)C3)cc1 (stereo not given),.,.,-,-,.
CC(C)C1Cc2c(C#N)c(N)sc(=S)c2CO1 (stereo not given),-,-,-,10µM,-
SMILES,AMA1 RON2 block,RE007 growth inh,AmpC inh detg,Sm TGR inh,AmpC inh no detg
Cc1ccc2c(=O)cc(C(=O)Nc3ccc(S(=O)(=O)N4CCC(C)CC4)cc3)oc2c1C,.,.,-,-,.
COC(=O)c1ccccc1NC(=O)CSc1cc(-c2ccccc2)nc(C)n1,.,.,-,-,.
CC1COCC(C)N1C1=C(Cl)C(=O)c2ccccc2C1=O (stereo not given),?,39.8µM,.,.,.
Cc1cc(Br)ccc1NC(=O)C1CCN(S(=O)(=O)c2cccc3nsnc23)CC1,.,.,-,-,.
COc1ccc(NC(=O)c2c(NCc3cccs3)sc3c2CCCCC3)c(OC)c1,.,.,-,5.6µM,.
O=C(NC(NNc1ccc([N+](=O)[O-])cc1)(C(F)(F)F)C(F)(F)F)c1ccc(Cl)cc1,-,-,?,22µM,-
Cc1ccc(/C=N/N2CCN(Cc3ccccc3)CC2)s1,-,-,-,-,-
Oc1ccc(N2Cc3ccccc3C2)cc1,-,-,-,22µM,-
COc1ccccc1C(OC(=O)c1cccs1)C(=O)NCc1ccco1 (stereo not given),-,-,-,12.6µM,-
O=C1/C(=C/c2ccco2)SC(=S)N1CC1CCCO1 (stereo not given),?,-,-,20µM,-
COc1cc(O)ccc1-c1nc2ccc(Br)cn2c1Nc1ccccc1C,.,.,-,-,.
COc1cccc(NC(=O)Cn2cc(C(=O)c3ccco3)c3ccccc32)c1,.,.,-,-,.
O=S(=O)(c1ccccc1)c1nc(-c2ccco2)oc1NCCCn1ccnc1,-,-,?,40µM,-
Cc1cccc(NC(=O)CSc2nnc(CNC(=O)c3c(F)cccc3Cl)o2)c1C,.,.,-,-,.
CCOC(=O)CNC(c1ccccc1)c1cc(Br)ccc1NC(=O)CCN1CCOCC1 (stereo not given),-,-,-,6.3µM,-
N#CC1=C(N)C2=CCCC[C@H]2[C@H](c2ccccc2)C1(C#N)C#N,-,-,-,45µM,-
COCCCNC(=O)c1oc2c(c1C)-c1nn(Cc3cccc(Cl)c3)cc1CC2,.,.,-,-,.
Cc1ccc(NC(=O)c2cc(C(C)(C)C)nn2Cc2ccccc2)cc1,-,-,-,-,-
CCc1cccc(C)c1NC(=O)C(NS(=O)(=O)c1ccc2c(c1)CCC(=O)N2)c1ccccc1 (stereo not given),.,.,-,-,.
COc1cccc(CNc2cc(C)ccn2)c1O,-,-,-,22µM,-
COc1ccc(CNC(=O)CSc2cccc3cccnc23)cc1,-,-,-,-,-
O=C(c1nc2ccc(Cl)cn2c1CN1CCC[C@H]1CO)N1CCCCCCC1,-,-,-,45µM,-
COc1ccc(NC(=S)Nc2ccc(C)c(S(=O)(=O)N3CCCCC3)c2)cc1,.,.,-,-,-
CC1CCN(C(=O)COC(=O)/C=C/c2ccc(Br)o2)CC1,-,-,-,8.91µM,-
Cc1ccc(N(CC(=O)NCC2CCCO2)C(=O)CCC(=O)Nc2ccccn2)cc1C (stereo not given),-,-,-,79.4µM,-
Cc1cccc(NC(=O)c2cn(-c3ccccc3)nc2-c2ccccc2)c1C,.,.,-,-,.
CC(C(=O)NCc1cccc(Br)c1)n1ncn2cccc2c1=O (stereo not given),.,.,-,-,.
CN(C)CCCN1C(=O)c2cccc3c(Br)ccc(c23)C1=O,-,-,-,8.9µM,-
CCOC(=O)c1c(C)[nH]c(C)c1S(=O)(=O)N1CCC(C(=O)N2CCN(c3cccc(C)c3)C(C)C2)CC1 (stereo not given),.,.,-,-,.
